Reference: PubChem BioAssay AID1159580 (chemical genetic matrix, 2015)
Where “and” joins values, the source holds several entries; their conditions need not be identical. Equal entries are not always repeated. Out of some 5,500 compounds screened, about 2,000 (36%) were called active. About 18% were inconclusive and are not listed. Rule as the data show it: active = normalized growth mostly below about 0.91 (no sharp cut-off); inconclusive = no clear call, values can overlap the other calls; inactive = mostly above about 0.92. The list shows a part of the results.

Assay: chemical genetic growth profiling, strain panel (AID 1159580);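 also: tested at 20 µM; growth read once vehicle control cultures reached saturation at 30 °C; 1 = growth at the plate median or of vehicle wells; lower values mean less growth of the strain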
Conditions: S. cerevisiae deletion strains, growth OD

Measured: normalized growth

OC(CCN1CCCC1)(c1ccccc1)C1CCCCC1 (centres undefined)
inactive: locus YAL021C, strain ccr4, active compounds read low 0.994 | locus YAL026C, strain drs2, active compounds read low 1 | locus YAL030W, strain snc1, active compounds read low 0.986 | locus YBL061C, strain skt5, active compounds read low 0.989 | locus YBR009C, strain hhf1, active compounds read low 1 | locus YBR021W, strain FUR4, active compounds read low 0.947 | locus YBR023C, strain chs3, active compounds read low 0.987 | locus YBR171W, strain sec66, active compounds read low 0.965 | locus YBR229C, strain ROT2, active compounds read low 0.988 | locus YBR231C, strain swc5, active compounds read low 0.977 | locus YBR279W, strain paf1, active compounds read low 1 | locus YCL011C, strain gbp2, active compounds read low 0.998 | locus YCL016C, strain dcc1, active compounds read low 1.01 | locus YCL029C, strain bik1, active compounds read low 0.985 | locus YCL061C, strain MRC1, active compounds read low 0.976 | locus YCL069W, strain vba3, active compounds read low 0.98 | locus YCR088W, strain abp1, active compounds read low 0.976 | locus YDL005C, strain med2, active compounds read low 0.984 | locus YDL035C, strain GPR1, active compounds read low 0.994 | locus YDL040C, strain nat1, active compounds read low 0.989 | locus YDL074C, strain BRE1, active compounds read low 1.01 | locus YDL101C, strain DUN1, active compounds read low 0.995 | locus YDL134C, strain PPH21, active compounds read low 0.99 | locus YDL185W, strain tfp1, active compounds read low 0.979 | locus YDL192W, strain arf1, active compounds read low 0.986 | locus YDR001C, strain nth1, active compounds read low 0.991 | locus YDR069C, strain doa4, active compounds read low 0.986 | locus YDR101C, strain arx1, active compounds read low 0.982 | locus YDR137W, strain rgp1, active compounds read low 1.05 | locus YDR150W, strain NUM1, active compounds read low 1 | locus YDR159W, strain sac3, active compounds read low 0.991 | locus YDR162C, strain NBP2, active compounds read low 0.995 | locus YDR195W, strain ref2 0.942 | locus YDR297W, strain sur2, active compounds read low 0.978 | locus YDR318W, strain mcm21, active compounds read low 0.973 | locus YDR334W, strain swr1, active compounds read low 0.983 | locus YDR335W, strain msn5, active compounds read low 0.981 | locus YDR388W, active compounds read low 0.976 | locus YDR392W, strain spt3, active compounds read low 1 | locus YDR502C, strain sam2, active compounds read low 1 | locus YEL003W, strain gim4, active compounds read low 0.975 | locus YEL037C, strain rad23, active compounds read low 0.982 | locus YEL061C, strain CIN8 (second series), active compounds read low 0.986 | locus YEL061C, strain CIN8, active compounds read low 0.998 | locus YER015W, strain faa2, active compounds read low 0.989 | locus YER016W, strain bim1, active compounds read low 0.998 | locus YER110C, active compounds read low 0.975 | locus YER111C, strain swi4, active compounds read low 1 | locus YER155C, strain BEM2 (second series), active compounds read low 0.946 | locus YER155C, strain BEM2, active compounds read low 0.99 | locus YER167W, strain BCK2, active compounds read low 0.992 | locus YFR010W, strain ubp6, active compounds read low 0.976 | locus YGL078C, strain dbp3, active compounds read low 0.985 | locus YGL086W, strain mad1, active compounds read low 0.994 | locus YGL167C, strain pmr1, active compounds read low 0.985 | locus YGL173C, strain kem1, active compounds read low 0.972 | locus YGL227W, strain vid30, active compounds read low 0.99 | locus YGL240W, strain doc1, active compounds read low 0.963 | locus YGL248W, strain PDE1, active compounds read low 0.996 | locus YGL253W, strain hxk2, active compounds read low 1.01 | locus YGR078C, strain PAC10, active compounds read low 0.998 | locus YGR135W, strain pre9, active compounds read low 0.983 | locus YGR229C, strain SMI1, active compounds read low 0.993 | locus YGR252W, strain gcn5, active compounds read low 1.01 | locus YHR013C, strain ard1, active compounds read low 1 | locus YHR027C, strain rpn1, active compounds read low 0.991 | locus YHR030C, strain SLT2, active compounds read low 0.987 and 1.02 | locus YHR079C, strain IRE1 (second series), active compounds read low 0.977 | locus YHR079C, strain IRE1, active compounds read low 1.02 | locus YHR094C, strain hxt1, active compounds read low 0.975 | locus YHR129C, strain ARP1, active compounds read low 1 | locus YHR142W, strain chs7, active compounds read low 0.999 | locus YHR200W, strain rpn10, active compounds read low 0.974 | locus YIL066C, strain RNR3, active compounds read low 0.989 | locus YIL073C, strain SPO22, active compounds read low 0.957 | locus YIL125W, strain kgd1, active compounds read low 0.967 | locus YIR030C, strain dcg1, active compounds read low 0.985 | locus YJL092W, strain hpr5, active compounds read low 0.969 | locus YJL095W, strain BCK1 (second series), active compounds read low 0.986 | locus YJL095W, strain BCK1, active compounds read low 1 and 1.03 | locus YJL115W, strain asf1, active compounds read low 0.987 | locus YJL129C, strain trk1, active compounds read low 0.973 | locus YJL134W, strain LCB3, active compounds read low 0.994 | locus YJL154C, strain vps35, active compounds read low 0.991 | locus YJL164C, strain tpk1, active compounds read low 1.01 | locus YJL166W, strain qcr8, active compounds read low 0.952 | locus YJL168C, strain set2, active compounds read low 0.974 | locus YJL187C, strain SWE1 (second series), active compounds read low 0.989 | locus YJL187C, strain SWE1, active compounds read low 0.996
